Unmarked numbers belong to inactive results. Results filed as inconclusive are left out. Entries that show only a call come without a potency. Active and inactive are the calls of the source. Unless noted, calls come from the whole dose curve; as a rule, active = well fitted curve in the direction sought with a large enough effect in the repeat runs; inconclusive = weak or mixed curves; inactive = no such curve, though single readings can be large; an effect the other way counts as inactive or inconclusive.
Key:
[1] = target: Acetylcholinesterase (Homo sapiens) (UniProt P22303); experiment: Acetylcholinesterase (AChE) small molecule antagonists: enzyme-based qHTS assay (AID 1347397; calls by dose curve; note: nearly all actives have a fitted effect of over 55% in size); conditions: Potency: AChE enzyme activity inhibition
Sequence of Acetylcholinesterase (Homo sapiens) (P22303 whole entry, looked up): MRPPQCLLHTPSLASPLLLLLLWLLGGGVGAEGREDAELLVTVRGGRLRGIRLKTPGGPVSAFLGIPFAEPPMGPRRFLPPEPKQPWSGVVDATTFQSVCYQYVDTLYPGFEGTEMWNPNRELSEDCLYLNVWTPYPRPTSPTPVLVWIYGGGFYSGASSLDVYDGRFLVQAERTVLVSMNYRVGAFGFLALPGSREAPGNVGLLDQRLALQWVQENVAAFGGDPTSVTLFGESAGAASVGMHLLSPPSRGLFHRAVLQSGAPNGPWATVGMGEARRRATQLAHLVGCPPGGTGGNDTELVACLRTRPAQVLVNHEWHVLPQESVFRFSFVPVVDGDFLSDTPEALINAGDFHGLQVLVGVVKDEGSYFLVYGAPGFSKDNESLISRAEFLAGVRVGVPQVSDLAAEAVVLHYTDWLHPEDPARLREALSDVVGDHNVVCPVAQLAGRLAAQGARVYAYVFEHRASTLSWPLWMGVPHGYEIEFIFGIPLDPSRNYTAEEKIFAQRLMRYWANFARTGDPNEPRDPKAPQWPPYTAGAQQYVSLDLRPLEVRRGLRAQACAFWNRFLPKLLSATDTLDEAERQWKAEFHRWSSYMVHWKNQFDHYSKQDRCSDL
In short: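 Colorimetric DTNB readout of acetylthiocholine hydrolysis, 10 min at room temperature, after 30 min room-temperature exposure of 50 mU/mL recombinant human enzyme to compound; DMSO vehicle control.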

[2] = target: Acetylcholinesterase (Homo sapiens) (UniProt P22303); experiment: Acetylcholinesterase (AChE) small molecule antagonists: fluorescence cell-based qHTS assay (AID 1347398; calls by dose curve; note: nearly all actives have a fitted effect of over 50% in size); conditions: Potency: AChE activity
In short: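 Cellular AChE activity read as thiocholine from acetylthiocholine hydrolysis, detected by Thiolite Green fluorescence at 490/520 nm after 40 min at room temperature. Compounds were pre-incubated 30 min at 37 C on adherent SH-SY5Y cells.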

[3] = target: Acetylcholinesterase (Homo sapiens) (UniProt P22303); experiment: Acetylcholinesterase (AChE) small molecule antagonists: enzyme-based qHTS assay with human liver microsomes (AID 1347399; calls by dose curve; note: nearly all actives have a fitted effect of over 60% in size); conditions: Potency: qHTS inhibition
In short: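 Recombinant human AChE (50 mU/mL in the enzyme mix) and human liver microsomes (0.25 mg/mL final) were preincubated with compound and NADPH (0.25 mg/mL final) for 30 min at 37 C. Acetylthiocholine/DTNB was then added; thiocholine was read colorimetrically after 10 min at room temperature.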

[4] = target: Cytochrome P450 2D6 (Homo sapiens) (UniProt P10635); experiment: Cytochrome P450 Family 2 Subfamily D Member 6 (CYP2D6) small molecule antagonists: luciferase reporter qHTS assay (AID 1671196); note: nearly all actives have a fitted effect of over 50% in size; for activity change, negative = inhibition: series mostly up to about 120 µM
Sequence of Cytochrome P450 2D6 (Homo sapiens) (P10635 whole entry, looked up): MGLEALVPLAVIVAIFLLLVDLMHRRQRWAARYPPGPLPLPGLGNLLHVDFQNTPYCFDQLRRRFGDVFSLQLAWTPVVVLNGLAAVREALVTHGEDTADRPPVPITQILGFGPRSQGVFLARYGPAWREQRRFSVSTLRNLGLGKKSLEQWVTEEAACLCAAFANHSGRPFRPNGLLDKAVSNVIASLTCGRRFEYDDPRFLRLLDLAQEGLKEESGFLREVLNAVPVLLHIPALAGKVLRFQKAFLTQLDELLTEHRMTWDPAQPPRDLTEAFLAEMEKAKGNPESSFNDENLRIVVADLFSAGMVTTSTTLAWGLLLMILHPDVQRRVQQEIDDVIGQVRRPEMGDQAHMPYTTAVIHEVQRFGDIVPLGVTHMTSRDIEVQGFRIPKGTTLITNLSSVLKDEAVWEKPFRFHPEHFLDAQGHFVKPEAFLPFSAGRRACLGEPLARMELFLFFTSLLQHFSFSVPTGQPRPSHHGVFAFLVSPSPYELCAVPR
In short: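 Room-temperature luminescent CYP2D6 activity assay: compound preincubated 10 min with enzyme–substrate mix, NADPH-initiated reaction 1 h, detection reagent 20 min before reading.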

[5] = target: Cytochrome P450 2C19 (Homo sapiens) (UniProt P33261); experiment: Cytochrome P450 Family 2 Subfamily C Member 19 (CYP2C19) small molecule antagonists: luciferase reporter qHTS assay (AID 1671197); note: nearly all actives have a fitted effect of over 65% in size; for activity change, negative = inhibition: series mostly up to about 120 µM
Sequence of Cytochrome P450 2C19 (Homo sapiens) (P33261 whole entry, looked up): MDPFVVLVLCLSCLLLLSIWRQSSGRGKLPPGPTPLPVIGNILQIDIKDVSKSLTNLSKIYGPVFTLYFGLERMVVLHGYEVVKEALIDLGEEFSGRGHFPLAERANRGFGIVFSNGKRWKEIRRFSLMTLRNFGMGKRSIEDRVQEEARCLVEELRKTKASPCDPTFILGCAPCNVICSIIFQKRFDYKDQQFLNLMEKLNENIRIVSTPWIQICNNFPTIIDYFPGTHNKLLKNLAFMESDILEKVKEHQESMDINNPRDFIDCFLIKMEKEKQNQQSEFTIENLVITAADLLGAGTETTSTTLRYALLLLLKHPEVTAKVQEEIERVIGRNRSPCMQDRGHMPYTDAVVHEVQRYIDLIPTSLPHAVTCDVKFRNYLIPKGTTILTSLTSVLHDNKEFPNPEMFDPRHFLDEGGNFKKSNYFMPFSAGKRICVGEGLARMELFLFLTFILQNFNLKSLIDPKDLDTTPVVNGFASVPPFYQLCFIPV
In short: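 First, compounds are pinned into enzyme-substrate mix and held 10 min at room temperature. Second, NADPH regeneration solution is added and plates incubate 1 h at 37C. Third, detection reagent is added and luminescence read after 20 min.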

[6] = target: Cytochrome P450 2C9 (Homo sapiens) (UniProt P11712); experiment: Cytochrome P450 Family 2 Subfamily C Member 9 (CYP2C9) small molecule antagonists: luciferase reporter qHTS assay (AID 1671198); note: nearly all actives have a fitted effect of over 50% in size; for activity change, negative = inhibition: series mostly up to about 120 µM
Sequence of Cytochrome P450 2C9 (Homo sapiens) (P11712 whole entry, looked up): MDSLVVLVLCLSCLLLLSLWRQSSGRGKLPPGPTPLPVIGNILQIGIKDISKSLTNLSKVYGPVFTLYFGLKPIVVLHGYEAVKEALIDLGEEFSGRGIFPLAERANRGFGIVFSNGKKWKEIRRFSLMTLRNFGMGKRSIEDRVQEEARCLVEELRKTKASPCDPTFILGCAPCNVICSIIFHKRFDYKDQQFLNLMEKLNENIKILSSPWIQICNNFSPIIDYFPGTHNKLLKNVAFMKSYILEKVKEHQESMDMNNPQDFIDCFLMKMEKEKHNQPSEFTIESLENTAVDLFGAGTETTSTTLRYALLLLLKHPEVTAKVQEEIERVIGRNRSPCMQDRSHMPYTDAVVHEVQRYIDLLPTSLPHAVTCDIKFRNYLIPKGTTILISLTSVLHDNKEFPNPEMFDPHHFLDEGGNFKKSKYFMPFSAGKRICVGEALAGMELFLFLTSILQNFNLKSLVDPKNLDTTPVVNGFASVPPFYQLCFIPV
In short: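 Enzyme-substrate mix preincubated with compound 10 min at room temperature; reaction started with NADPH regeneration solution, 1 h 37C. Luminescent luciferin product read after 20 min detection reagent.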

[7] = target: Voltage-gated inwardly rectifying potassium channel KCNH2 (Homo sapiens) (UniProt Q12809); experiment: Human Ether-a-go-go-Related Gene (hERG) channel small molecule antagonists: fluorescence cell-based qHTS assay (AID 1671200); note: nearly all actives have a fitted effect of over 50% in size;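 for activity change, negative = inhibition: hERG-expressing U2OS cells given a thallium stimulus after FluxOR II dye loading; series mostly up to about 77 µM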
Sequence of Voltage-gated inwardly rectifying potassium channel KCNH2 (Homo sapiens) (Q12809 whole entry, looked up): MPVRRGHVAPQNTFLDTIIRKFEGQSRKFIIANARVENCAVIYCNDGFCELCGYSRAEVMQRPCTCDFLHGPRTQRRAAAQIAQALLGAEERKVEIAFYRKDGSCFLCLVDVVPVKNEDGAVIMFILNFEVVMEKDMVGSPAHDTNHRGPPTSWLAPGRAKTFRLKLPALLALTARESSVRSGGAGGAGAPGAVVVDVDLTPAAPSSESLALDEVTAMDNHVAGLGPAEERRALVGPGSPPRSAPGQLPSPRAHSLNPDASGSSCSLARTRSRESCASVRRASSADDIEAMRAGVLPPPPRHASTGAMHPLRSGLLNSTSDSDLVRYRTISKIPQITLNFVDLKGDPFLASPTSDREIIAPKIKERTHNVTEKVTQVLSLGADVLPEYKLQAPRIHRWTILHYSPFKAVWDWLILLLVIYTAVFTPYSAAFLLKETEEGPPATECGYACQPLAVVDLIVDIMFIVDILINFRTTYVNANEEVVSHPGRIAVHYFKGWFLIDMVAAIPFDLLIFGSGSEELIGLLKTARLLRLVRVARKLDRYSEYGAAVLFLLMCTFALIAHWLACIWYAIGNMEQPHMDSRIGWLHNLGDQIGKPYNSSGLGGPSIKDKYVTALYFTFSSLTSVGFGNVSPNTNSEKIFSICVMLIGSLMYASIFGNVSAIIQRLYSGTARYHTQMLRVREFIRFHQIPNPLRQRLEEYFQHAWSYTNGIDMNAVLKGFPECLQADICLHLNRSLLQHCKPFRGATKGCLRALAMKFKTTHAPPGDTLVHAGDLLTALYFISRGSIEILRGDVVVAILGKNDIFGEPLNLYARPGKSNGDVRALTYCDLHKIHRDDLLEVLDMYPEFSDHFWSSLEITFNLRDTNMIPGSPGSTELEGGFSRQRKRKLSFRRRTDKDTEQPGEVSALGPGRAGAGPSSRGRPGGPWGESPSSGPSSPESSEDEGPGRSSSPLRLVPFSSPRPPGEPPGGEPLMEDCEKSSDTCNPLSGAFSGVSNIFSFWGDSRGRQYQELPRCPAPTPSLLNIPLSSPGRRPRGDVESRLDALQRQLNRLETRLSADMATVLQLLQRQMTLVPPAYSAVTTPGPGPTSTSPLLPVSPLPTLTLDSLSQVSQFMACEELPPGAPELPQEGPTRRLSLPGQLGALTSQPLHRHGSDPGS
In short: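 Read-out: thallium influx as a surrogate for potassium, tracked as fluorescence (480 nm ex/540 nm em) every second for 2 min after Stimulus Buffer addition in dye-loaded hERG-U2OS cells.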

[8] = target: Cytochrome P450 1A2 (Homo sapiens) (UniProt P05177); experiment: Cytochrome P450 Family 1 Subfamily A Member 2 (CYP1A2) small molecule antagonists: luciferase reporter qHTS assay (AID 1671199); note: nearly all actives have a fitted effect of over 50% in size; for activity change, negative = inhibition: series mostly up to about 120 µM
Sequence of Cytochrome P450 1A2 (Homo sapiens) (P05177 whole entry, looked up): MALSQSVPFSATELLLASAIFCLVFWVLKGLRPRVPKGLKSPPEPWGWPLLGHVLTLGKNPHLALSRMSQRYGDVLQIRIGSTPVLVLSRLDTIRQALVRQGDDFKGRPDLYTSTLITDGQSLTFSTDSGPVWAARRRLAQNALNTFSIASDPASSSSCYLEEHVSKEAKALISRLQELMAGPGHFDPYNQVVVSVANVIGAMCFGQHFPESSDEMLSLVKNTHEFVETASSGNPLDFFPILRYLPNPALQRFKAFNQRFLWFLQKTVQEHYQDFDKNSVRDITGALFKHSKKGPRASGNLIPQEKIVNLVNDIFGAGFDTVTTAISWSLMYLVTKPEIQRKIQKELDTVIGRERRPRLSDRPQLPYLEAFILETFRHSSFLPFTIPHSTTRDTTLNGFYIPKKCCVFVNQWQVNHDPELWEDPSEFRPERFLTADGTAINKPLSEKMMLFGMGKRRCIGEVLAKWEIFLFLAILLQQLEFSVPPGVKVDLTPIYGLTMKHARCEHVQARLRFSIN
In short: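 Room-temperature CYP1A2 reaction with proluciferin substrate: compounds added from DMSO, 10 min preincubation, NADPH regeneration for 1 h. Luciferin detection reagent then added; luminescence recorded as RLU.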

[9] = target: Cytochrome P450 3A4 (Homo sapiens) (UniProt P08684); experiment: Cytochrome P450 Family 3 Subfamily A Member 4 (CYP3A4) small molecule antagonists: luciferase reporter qHTS assay (AID 1671201); note: nearly all actives have a fitted effect of over 50% in size; for activity change, negative = inhibition: series mostly up to about 120 µM
Sequence of Cytochrome P450 3A4 (Homo sapiens) (P08684 whole entry, looked up): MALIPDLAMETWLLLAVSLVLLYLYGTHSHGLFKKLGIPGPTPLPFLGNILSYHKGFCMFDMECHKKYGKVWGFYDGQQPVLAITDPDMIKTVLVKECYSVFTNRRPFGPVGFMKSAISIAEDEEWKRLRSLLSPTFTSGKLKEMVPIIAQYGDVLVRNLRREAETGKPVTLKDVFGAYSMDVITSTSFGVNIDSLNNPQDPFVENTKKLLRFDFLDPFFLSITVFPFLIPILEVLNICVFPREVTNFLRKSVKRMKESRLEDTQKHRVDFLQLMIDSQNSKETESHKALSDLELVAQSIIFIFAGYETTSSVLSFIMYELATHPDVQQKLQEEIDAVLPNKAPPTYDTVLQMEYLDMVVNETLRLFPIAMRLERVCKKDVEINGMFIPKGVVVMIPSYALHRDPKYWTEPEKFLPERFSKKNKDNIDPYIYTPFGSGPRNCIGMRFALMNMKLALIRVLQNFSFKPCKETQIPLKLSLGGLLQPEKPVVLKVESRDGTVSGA
In short: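 Luminescent readout (RLU) proportional to CYP3A4 activity, from luciferin generated off a proluciferin substrate. Enzyme–substrate mix plus compound 10 min at room temp, NADPH regeneration 1 h, detection reagent 20 min.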
Potency is the fitted concentration of half-maximal effect.

In the case of `Nc1n[nH]c(N)n1`, the Potency [1] is reported as “inactive”, the Potency [2] is reported as “inactive” and the Potency [3] is reported as “inactive”. For the same molecule, the Potency [4] was “inactive”, the Potency [5] was “inactive” and the Potency [6] was “inactive”. The Potency [7] was “inactive”.

For `CCC(=O)c1ccccc1`, the Potency [1] was “inactive”, the Potency [2] was “inactive” and the Potency [3] was “inactive”. For the same molecule, the Potency [4] was “inactive”, the Potency [5] was “inactive” and the Potency [6] was “inactive”. The Potency [8] was “inactive”, the Potency [7] was “inactive” and the Potency [9] was “inactive”.

In the case of `c1cc[c]([Hg][c]2ccccc2)cc1`, the Potency [1] is reported as “inactive”, the Potency [2] is reported as “inactive” and the Potency [3] is reported as “inactive”. For the same molecule, the Potency [4] was 1 µM (active), the Potency [5] was 22.4 µM (active) and the Potency [6] was 31.7 µM (active). The Potency [8] was 10 µM (active), the Potency [7] was “inactive” and the Potency [9] was “inactive”.

In the case of `Cc1nc(N)nc(N)n1`, the Potency [1] is reported as “inactive”, the Potency [2] is reported as “inactive” and the Potency [3] is reported as “inactive”. The Potency [4] was “inactive”, the Potency [5] was “inactive” and the Potency [6] was “inactive”. For the same molecule, the Potency [8] was “inactive”, the Potency [7] was “inactive” and the Potency [9] was “inactive”.

`CC1=C(C(=O)O)N2C(=O)[C@@H](N)[C@H]2SC1` was tested, and the activity change, negative = inhibition [1] was 0.693% [at 23.6 µM], the activity change, negative = inhibition [2] was 0.138% [at 23.8 µM] and the activity change, negative = inhibition [3] was 2.02% [at 23.6 µM]. For the same molecule, the activity change, negative = inhibition [4] was -15.2% [at 23.6 µM], the activity change, negative = inhibition [5] was -10.3% [at 23.6 µM] and the activity change, negative = inhibition [6] was 5.86% [at 23.6 µM]. It also gave an activity change, negative = inhibition [8] of 13% [at 23.6 µM], an activity change, negative = inhibition [7] of 3.94% [at 15.8 µM] and an activity change, negative = inhibition [9] of 11.3% [at 23.6 µM].

`C=CCC1=C(C)[C@@H](OC(=O)[C@@H]2[C@@H](C=C(C)C)C2(C)C)CC1=O` was tested, and the Potency [1] was “inactive”, the Potency [2] was “inactive” and the Potency [3] was “inactive”. The Potency [4] was 35.6 µM (active), the Potency [5] was 6.33 µM (active) and the Potency [6] was 12.6 µM (active). The Potency [8] was 28.3 µM (active) and the Potency [7] was 21.9 µM (active).

With `Oc1c(Cl)cccc1Cl` the Potency [1] was “inactive”, the Potency [2] was “inactive” and the Potency [3] was “inactive”. The Potency [4] was “inactive”, the Potency [5] was “inactive” and the Potency [6] was “inactive”. For the same molecule, the Potency [7] was “inactive” and the Potency [9] was “inactive”.

With `CCN(CC)C(C)C(=O)c1ccccc1` (stereo unspecified) the Potency [1] was “inactive”, the Potency [2] was “inactive” and the Potency [3] was “inactive”. For the same molecule, the Potency [4] was 19.5 µM (active), the Potency [5] was “inactive” and the Potency [6] was “inactive”. The Potency [8] was “inactive”, the Potency [7] was “inactive” and the Potency [9] was “inactive”.

In the case of `CC(CCc1ccccc1)NC(C)C(O)c1ccc(O)cc1` (stereo unspecified), the Potency [1] is reported as “inactive”, the Potency [2] is reported as “inactive” and the Potency [3] is reported as “inactive”. For the same molecule, the Potency [4] was 0.436 µM (active), the Potency [5] was 9.77 µM (active) and the Potency [6] was “inactive”. The Potency [8] was 15.5 µM (active), the Potency [7] was 4.77 µM (active) and the Potency [9] was “inactive”.

In the case of `CC1CCCCC1NC(=O)Nc1ccccc1` (stereo unspecified), the Potency [1] is reported as “inactive”, the Potency [2] is reported as “inactive” and the Potency [3] is reported as “inactive”. The Potency [4] was 71 µM (active), the Potency [5] was 11.2 µM (active) and the Potency [6] was 35.6 µM (active). The Potency [8] was 31.7 µM (active), the Potency [7] was “inactive” and the Potency [9] was 11.2 µM (active).

With `CCOC(=O)C(c1c(O)c2ccccc2oc1=O)c1c(O)c2ccccc2oc1=O` the Potency [1] was “inactive”, the Potency [2] was “inactive” and the Potency [3] was “inactive”. The Potency [4] was “inactive”, the Potency [5] was “inactive” and the Potency [6] was 2.75 µM (active). For the same molecule, the Potency [7] was “inactive” and the Potency [9] was “inactive”.

`C[N+](C)=CCl` was tested, and the Potency [1] was “inactive”, the Potency [2] was “inactive” and the Potency [3] was “inactive”. For the same molecule, the Potency [4] was “inactive”, the Potency [5] was “inactive” and the Potency [6] was “inactive”. For the same molecule, the Potency [8] was “inactive”, the Potency [7] was “inactive” and the Potency [9] was “inactive”.

`CC(=O)[C@H]1CC[C@H]2[C@@H]3CC[C@H]4C[C@H](O)CC[C@]4(C)[C@H]3C(=O)C[C@]12C` was tested, and the Potency [1] was “inactive”, the Potency [2] was “inactive” and the Potency [3] was “inactive”.

In the case of `[O]=[Cd]`, the Potency [1] is reported as “inactive”, the Potency [2] is reported as “inactive” and the Potency [3] is reported as “inactive”. The Potency [4] was “inactive”, the Potency [5] was “inactive” and the Potency [6] was “inactive”. For the same molecule, the Potency [8] was “inactive”, the Potency [7] was “inactive” and the Potency [9] was “inactive”.

`CNCC(=O)c1ccc(O)c(O)c1` was tested, and the Potency [1] was “inactive”, the Potency [2] was “inactive” and the Potency [3] was “inactive”. The Potency [4] was “inactive”, the Potency [5] was “inactive” and the Potency [6] was “inactive”. For the same molecule, the Potency [7] was “inactive” and the Potency [9] was “inactive”.

In the case of `NC(=O)O`, the Potency [1] is reported as “inactive”, the Potency [2] is reported as “inactive” and the Potency [3] is reported as “inactive”. The Potency [4] was “inactive”, the Potency [5] was “inactive” and the Potency [6] was “inactive”. The Potency [8] was “inactive”, the Potency [7] was “inactive” and the Potency [9] was “inactive”.

With `CC(C)(C)NCC(O)c1cc(Cl)c(N)c(Cl)c1` (stereo unspecified) the Potency [1] was “inactive”, the Potency [2] was “inactive” and the Potency [3] was “inactive”. For the same molecule, the Potency [4] was 15.5 µM (active), the Potency [5] was “inactive” and the Potency [6] was “inactive”. For the same molecule, the Potency [8] was “inactive”, the Potency [7] was “inactive” and the Potency [9] was “inactive”.

`CCOP(=S)(OCC)Oc1ncn(-c2ccccc2)n1` was tested, and the Potency [1] was 71 µM (active), the Potency [2] was 35.6 µM (active) and the Potency [3] was 3.17 µM (active). For the same molecule, the Potency [4] was “inactive”, the Potency [5] was 1 µM (active) and the Potency [6] was 0.502 µM (active). For the same molecule, the Potency [7] was “inactive” and the Potency [9] was 2.52 µM (active).

For `O=C(NCO)NCO`, the Potency [1] was “inactive”, the Potency [2] was “inactive” and the Potency [3] was “inactive”. The Potency [4] was “inactive”, the Potency [5] was “inactive” and the Potency [6] was “inactive”. The Potency [8] was “inactive”, the Potency [7] was “inactive” and the Potency [9] was “inactive”.

`c1coc(-c2nc3ccccc3[nH]2)c1` was tested, and the Potency [1] was “inactive”, the Potency [2] was “inactive” and the Potency [3] was “inactive”. The Potency [4] was 44.8 µM (active), the Potency [5] was 28.3 µM (active) and the Potency [6] was “inactive”. For the same molecule, the Potency [8] was 7.96 µM (active), the Potency [7] was “inactive” and the Potency [9] was “inactive”.

In the case of `COc1ncc(F)c2nc(S(=O)(=O)Nc3c(F)cccc3F)nn12`, the Potency [1] is reported as “inactive”, the Potency [2] is reported as “inactive” and the Potency [3] is reported as “inactive”. For the same molecule, the Potency [4] was “inactive”, the Potency [5] was “inactive” and the Potency [6] was 22.6 µM (active). The Potency [8] was “inactive”, the Potency [7] was “inactive” and the Potency [9] was “inactive”.

For `CC1COC2(c3ccccc3Cl)c3cc(Cl)ccc3NC(=O)CN12` (stereo unspecified), the Potency [1] was “inactive”, the Potency [2] was “inactive” and the Potency [3] was “inactive”. For the same molecule, the Potency [4] was 15.5 µM (active), the Potency [5] was 4.36 µM (active) and the Potency [6] was 27.5 µM (active).

For `CCOP(=S)(OCC)SCSc1ccc(Cl)cc1`, the Potency [1] was “inactive”, the Potency [2] was “inactive” and the Potency [3] was “inactive”. For the same molecule, the Potency [4] was 11.2 µM (active), the Potency [5] was 0.502 µM (active) and the Potency [6] was 1 µM (active). For the same molecule, the Potency [8] was 8.94 µM (active) and the Potency [7] was “inactive”.

With `CC(COc1ccc(Oc2ccccc2)cc1)Oc1ccccn1` (stereo unspecified) the Potency [1] was “inactive”, the Potency [2] was “inactive” and the Potency [3] was “inactive”. The Potency [4] was “inactive”, the Potency [5] was 10 µM (active) and the Potency [6] was 15.9 µM (active). The Potency [8] was 15.9 µM (active) and the Potency [9] was “inactive”.

With `CCNc1nc(NC(C)C)nc(OC)n1` the Potency [1] was “inactive”, the Potency [2] was “inactive” and the Potency [3] was “inactive”. The Potency [4] was “inactive”, the Potency [5] was 25.2 µM (active) and the Potency [6] was “inactive”. The Potency [8] was 25.2 µM (active) and the Potency [7] was “inactive”.

— PubChem BioAssay (Tox21)
